In experiment [1] the target is Cytochrome P450 3A7 (Homo sapiens) (UniProt P24462). Kind of experiment: Cytochrome P450 family 3 subfamily A member 7 (CYP3A7) small molecule antagonists: luciferase biochemical qHTS assay (AID 1963596). Also: % is scaled to controls: 0 for no effect and ±100 for the full control effect; nearly all actives have a fitted effect of over 40% in size. The method, boiled down:
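Compounds were screened in qHTS format for interference with CYP3A7 turnover of a proluciferin substrate. Reactions ran 1 h at room temperature after NADPH regeneration solution was added, then luciferin product was detected by luminescence.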
(In qHTS, concentration-response curves come from the screen itself.)

Experiment [2] is described as follows: Viability qHTS for spleen associated tyrosine kinase inhibitor (SYKi) naive MV4-11 cells (AID 1963823). Also: nearly all actives have a fitted effect of over 40% in size. Also: potency is read from the fitted curve at half-maximal effect. In short, it runs like this: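 Viability of MV4-11 AML cells lacking prior SYK inhibitor exposure is scored by CellTiter-Glo luminescence following 72 hr compound incubation at 37 C, 5% CO2, seeded at 500 cells per well.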
Experiment [3] is described as follows: Viability qHTS for spleen associated tyrosine kinase inhibitor (SYKi) drug resistant MV4-11 cells (AID 1963824). Also: nearly all actives have a fitted effect of over 35% in size. Also: potency is read from the fitted curve at half-maximal effect. In short, it runs like this: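 CellTiter-Glo luminescence, read 10 min after reagent addition, reports viability after a 72 hr compound exposure. Cells are an MV4-11 line made resistant to SYK inhibition, seeded at 500 per well onto compound-containing plates.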

Experiment [4] in a line: Cellular viability qHTS for adrenocortical cancer (ACC) cell line SW-13 (AID 1963989). Also: nearly all actives have a fitted effect of over 65% in size. Also: potency is read from the fitted curve at half-maximal effect.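 As to activity (max response): cells grown in serum-free medium with ITS supplement; % is scaled to controls: 0 for no effect and ±100 for the full control effect.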 The note with it: SW-13 ACC cells viability, CellTiter-Glo, 48 h; activity (max response): stronger effect = lower value. In short, it runs like this: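 48 h treatment, SW-13 in ITS/DMEM serum-free; doses up to 46 uM; readout CellTiter-Glo luminescence; curve fit four-parameter logistic.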
A short description of experiment [5]: Cellular viability qHTS for adrenocortical cancer (ACC) cell line NCI-H295R (AID 1963990). Also: nearly all actives have a fitted effect of over 60% in size. Also: potency is read from the fitted curve at half-maximal effect.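 As to activity change, negative = viability loss: 0% = DMSO only wells and -100% = full killing with cytotoxic reference compound.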 The method, boiled down: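 Compound titrations (up to 46 uM final) are applied to NCI-H295R cultures for 48 h at 37C. Viable cell number is estimated by CellTiter-Glo signal, normalised to DMSO and doxorubicin controls.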

Where “and” joins values, the source holds several entries; their conditions need not be identical. Equal entries are not always repeated. Inconclusive results are not listed. Calls of active or inactive are those of the source. Calls follow the shape of the dose curve; as a rule, active = well fitted curve in the direction sought with a large enough effect; inconclusive = small, poorly fitted or top-dose-only effect, or another doubt; inactive = no such curve, though single readings can be large; an effect the other way counts as inactive or inconclusive. Where a SMILES comes first, the peptide text is derived from it. Bridges are numbered along the chain shown (N, C = ends). [ ]: non-standard residue; d: D form. The star is where a group is joined. X1 = CCC(C)C(N)C1=NC(C(=O)*)CS1; dOrn = NCCC[C@@H](N)C(=O)O

Chain of Cytochrome P450 3A7 (Homo sapiens) (P24462 whole entry, looked up): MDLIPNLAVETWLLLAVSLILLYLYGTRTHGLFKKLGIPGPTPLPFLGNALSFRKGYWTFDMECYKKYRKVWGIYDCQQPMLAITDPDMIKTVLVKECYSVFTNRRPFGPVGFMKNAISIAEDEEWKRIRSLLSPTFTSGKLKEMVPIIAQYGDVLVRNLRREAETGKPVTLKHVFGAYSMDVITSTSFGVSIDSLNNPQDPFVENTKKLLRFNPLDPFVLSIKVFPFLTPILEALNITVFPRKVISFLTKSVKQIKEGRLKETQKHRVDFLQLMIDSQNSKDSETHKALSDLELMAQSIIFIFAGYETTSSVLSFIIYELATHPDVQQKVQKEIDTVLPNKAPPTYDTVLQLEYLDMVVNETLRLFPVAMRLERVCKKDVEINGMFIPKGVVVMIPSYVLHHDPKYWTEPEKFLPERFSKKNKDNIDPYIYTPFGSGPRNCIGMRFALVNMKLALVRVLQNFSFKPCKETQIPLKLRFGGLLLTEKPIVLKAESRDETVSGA

As for `CN(N=O)C(=O)N[C@@H]1[C@@H](O)[C@H](O)[C@@H](CO)O[C@@H]1O`, the Potency result in experiment [1], in experiment [2], in experiment [3] and in experiment [5] was “inactive” each time. For the same molecule, the activity (max response) in experiment [4] is 0.228% (inactive) and 12.5% (inactive).

As to `COc1nccnc1NS(=O)(=O)c1ccc(N)cc1`, the Potency entry in experiment [1], in experiment [2], in experiment [3] and in experiment [5] was “inactive” throughout. In experiment [4], the activity (max response) was 1.63% (inactive).

Regarding `COC(=O)/C=C(/C)N`, the Potency entry in experiment [1], in experiment [3] and in experiment [5] was “inactive” throughout. For the same molecule, in experiment [2], the Potency is 16.8 µM (active). Also, the activity (max response) in experiment [4] is 13.3% (inactive).

On to `CC(=O)Nc1cccc(O)c1`, for which the Potency result in experiment [1], in experiment [2], in experiment [3] and in experiment [5] was “inactive” in each case. The activity (max response) in experiment [4] is -1.77% (inactive).

As for `COC(=O)Nc1nc2ccc(C(=O)C3CC3)cc2[nH]1`, the Potency result in experiment [1] was “inactive”. Further, the Potency in experiment [2] is 1.06 µM (active); in experiment [3], 750 nM (active); in experiment [4], 731 nM (active); in experiment [5], 461 nM (active).

For `CC(C)(Oc1ccc(C2CC2(Cl)Cl)cc1)C(=O)O` (stereo not given), the Potency result in experiment [1], in experiment [2], in experiment [3] and in experiment [5] was “inactive” in each case. In experiment [4], the activity (max response) was 13.8% (inactive) and -14.2% (inactive).

Turning to `C#CCN(C)Cc1ccccc1`, the Potency result in experiment [1], in experiment [2], in experiment [3] and in experiment [5] was “inactive” each time. Further, the activity (max response) in experiment [4] is 11.7% (inactive).

Consider `C[C@H](O)C(=O)Nc1c(I)c(C(=O)NC(CO)CO)c(I)c(C(=O)NC(CO)CO)c1I`, for which the Potency result in experiment [1], in experiment [2], in experiment [3] and in experiment [5] was “inactive” throughout. For the same molecule, in experiment [4], the activity (max response) was 10.3% (inactive).

For the molecule `CC(=O)NCCCS(=O)(=O)O`, the Potency result in experiment [1], in experiment [2], in experiment [3] and in experiment [5] was “inactive” in each case. The activity (max response) in experiment [4] was 5.88% (inactive).

For the molecule `CCc1cccc2c(CCO)c[nH]c12`, the Potency result in experiment [1], in experiment [2], in experiment [3] and in experiment [5] was “inactive” in each case. Moreover, the activity (max response) in experiment [4] is 12.9% (inactive).

With `NCCC(O)(P(=O)(O)O)P(=O)(O)O`, the Potency entry in experiment [1], in experiment [2], in experiment [3] and in experiment [5] was “inactive” throughout. In addition, in experiment [4], the activity (max response) is 6.05% (inactive).

As to `CCC(C)C(N)C1=NC(C(=O)N[C@@H](CC(C)C)C(=O)N[C@H](CCC(=O)O)C(=O)N[C@H](C(=O)N[C@H]2CCCCNC(=O)[C@H](CC(N)=O)NC(=O)[C@@H](CC(=O)O)NC(=O)[C@H](Cc3cnc[nH]3)NC(=O)[C@@H](Cc3ccccc3)NC(=O)[C@H]([C@@H](C)CC)NC(=O)[C@@H](CCCN)NC2=O)[C@@H](C)CC)CS1` (stereo not given in full) (X1-L[dE]IK[dOrn]I[dF]H[dD]N; lactam 4-C), the Potency entry in experiment [1], in experiment [2], in experiment [3] and in experiment [5] was “inactive” throughout. In addition, the activity (max response) in experiment [4] is -8.42% (inactive).

`CCn1c(=O)c(-c2ccc(Cl)cc2Cl)cc2cnc(Nc3ccc(N4CCNCC4)c(F)c3)nc21`: the Potency result in experiment [1] and in experiment [5] was “inactive” each time. Also, the Potency in experiment [2] was 82 nM (active) and 118 nM (active); in experiment [3] it was 231 nM (active) and 186 nM (active). Also, the activity (max response) in experiment [4] is -23.5% (inactive).

Take `CC(O)(P(=O)(O)O)P(=O)(O)O`: the Potency entry in experiment [1], in experiment [2], in experiment [3] and in experiment [5] was “inactive” in each case. For the same molecule, in experiment [4], the activity (max response) is 14.2% (inactive).

For `NS(=O)(=O)c1ccc(NC(=O)CCC(=O)O)cc1`, the Potency result in experiment [1], in experiment [2], in experiment [3] and in experiment [5] was “inactive” in each case. In addition, the activity (max response) in experiment [4] is 4.28% (inactive).

For `CCCCOCCOC(=O)c1cccnc1`, the Potency result in experiment [1], in experiment [2], in experiment [3] and in experiment [5] was “inactive” in each case. For the same molecule, the activity (max response) in experiment [4] was -1.25% (inactive).

Take `CCCNC(C)C(=O)Nc1c(C)csc1C(=O)OC` (stereo not given): the Potency entry in experiment [1], in experiment [2], in experiment [3] and in experiment [5] was “inactive” throughout. The activity (max response) in experiment [4] was 8.19% (inactive).

Take `CCN1CCN(C(=O)N[C@@H](C(=O)N[C@@H]2C(=O)N3C(C(=O)O)=C(CSc4nnnn4C)CS[C@H]23)c2ccc(O)cc2)C(=O)C1=O`: the Potency entry in experiment [1], in experiment [2], in experiment [3] and in experiment [5] was “inactive” in each case. Also, the activity (max response) in experiment [4] was 5.63% (inactive) and -4.45% (inactive).

Take `Cc1c(F)c(N2CCNC(C)C2)cc2c1c(=O)c(C(=O)O)cn2C1CC1` (stereo not given): the Potency entry in experiment [1], in experiment [2], in experiment [3] and in experiment [5] was “inactive” in each case. Besides, the activity (max response) in experiment [4] was -0.964% (inactive).

For `O=C(O)C(=O)Nc1cccc(-c2nn[nH]n2)c1`, the Potency entry in experiment [1], in experiment [2], in experiment [3] and in experiment [5] was “inactive” in each case. Also, the activity (max response) in experiment [4] was 14.5% (inactive) and 11% (inactive).

For `O=c1[nH]cnc2c1ncn2[C@@H]1O[C@H](CO)[C@@H](O)[C@H]1O`, the Potency result in experiment [1], in experiment [2], in experiment [3] and in experiment [5] was “inactive” in each case. The activity (max response) in experiment [4] is 4.44% (inactive).

For the molecule `C[C@@H]1CC[C@@]2(OC1)O[C@H]1C[C@H]3[C@@H]4CC[C@H]5C[C@@H](O)CC[C@]5(C)[C@H]4CC(=O)[C@]3(C)[C@H]1[C@@H]2C`, the activity change, negative = inhibition in experiment [1] is -8.63% [at 4.83 µM] (inactive). The viability (% of control) in experiment [2] is 83.6% [at 4.97 µM] (inactive). The viability, % of control in experiment [3] is 73.5% [at 4.97 µM] (inactive). In experiment [4], the activity (max response) was 5.1% (inactive). Also, the activity change, negative = viability loss in experiment [5] is -14.3% [at 3.81 µM] (inactive).

With `C[N+](C)(C)CCCCCCCCCC[N+](C)(C)C`, the Potency result in experiment [1], in experiment [2], in experiment [3] and in experiment [5] was “inactive” in each case. Further, in experiment [4], the activity (max response) is 14.5% (inactive).

As for `CCCCS(=O)(=O)N[C@@H](Cc1ccc(OCCCCC2CCNCC2)cc1)C(=O)O`, the Potency result in experiment [1], in experiment [2], in experiment [3] and in experiment [5] was “inactive” in each case. In addition, the activity (max response) in experiment [4] was 11.9% (inactive).

Regarding `Nc1ccc(/C=C/c2ccc(N)cc2S(=O)(=O)O)c(S(=O)(=O)O)c1`, in experiment [1], the activity change, negative = inhibition is 6.59% [at 0.91 µM] (inactive). Further, the viability (% of control) in experiment [2] was 106% [at 0.588 µM] (inactive). The viability, % of control in experiment [3] was 94.1% [at 0.588 µM] (inactive). Further, the activity (max response) in experiment [4] was 11.4% (inactive). Besides, in experiment [5], the activity change, negative = viability loss is -9.73% [at 0.587 µM] (inactive).

For the molecule `O=C(O)CN(CCOCCOCCN(CC(=O)O)CC(=O)O)CC(=O)O`, the activity change, negative = inhibition in experiment [1] is 3.38% [at 0.91 µM] (inactive). Besides, the viability (% of control) in experiment [2] was 65.2% [at 0.588 µM] (inactive). Further, the viability, % of control in experiment [3] is 96.9% [at 0.588 µM] (inactive). The activity (max response) in experiment [4] is -1% (inactive). Besides, the activity change, negative = viability loss in experiment [5] is -8.55% [at 0.587 µM] (inactive).

For the molecule `CC(=O)OCC(COC(C)=O)OC(C)=O`, the Potency entry in experiment [1], in experiment [2], in experiment [3] and in experiment [5] was “inactive” throughout. Also, in experiment [4], the activity (max response) is 3.85% (inactive).
